High-throughput results from PubChem.
Most compounds without a hit are left out; they make up all but 2.8% or so of the library.
KCNH2 3.1 block: blocks the human KCNH2 3.1 channel isoform; U2OS KCNH2 3.1, thallium flux FluxOr; hits give low values; activity change, % (tested at about 1.8 µM); 340,000 compounds, 0.95% hits; AID 720553;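 active = maximum activity change below -70%; inconclusive = maximum activity change from -70% to -50%; inactive = maximum activity change above -50%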;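 also: thallium influx rate constant from kinetic fluorescence after stimulation buffer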
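Normalized rate constant (relative to positive and negative DMSO controls) derived from a 2 min kinetic fluorescence read after stimulation; U2OS cells expressing the 3.1 isoform via virus at 1.77 x 10^8 /mL.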
GLS inh: blocks human kidney-isoform glutaminase activity; O94925; GLS enzymatic activity, qHTS titration; Potency, µM (titrated, usually from 45.5 µM), actives largely listed as inhibitors; 410,000 compounds, 0.21% hits
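Human kidney-isoform GLS in 45 mM KH2PO4 pH 8.2, 0.02% Tween-20, with compound, started with 1mM L-Glutamine (added stock). Glutamate oxidase/HRP/Amplex red coupled fluorescence read at start and after 30 min at RT.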
hERG WT inh: blocks the wildtype human KCNH2 potassium channel; U2OS, BacMam KCNH2, thallium flux FluxOr; hits give low values; activity change, % at 1.84 µM; AID 720551; Q12809; 340,000 compounds, 0.37% hits;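 active = maximum activity change below -70%; inconclusive = maximum activity change between -70% and -50%; inactive = maximum activity change above -50%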
Target sequence (Q12809 whole entry, looked up): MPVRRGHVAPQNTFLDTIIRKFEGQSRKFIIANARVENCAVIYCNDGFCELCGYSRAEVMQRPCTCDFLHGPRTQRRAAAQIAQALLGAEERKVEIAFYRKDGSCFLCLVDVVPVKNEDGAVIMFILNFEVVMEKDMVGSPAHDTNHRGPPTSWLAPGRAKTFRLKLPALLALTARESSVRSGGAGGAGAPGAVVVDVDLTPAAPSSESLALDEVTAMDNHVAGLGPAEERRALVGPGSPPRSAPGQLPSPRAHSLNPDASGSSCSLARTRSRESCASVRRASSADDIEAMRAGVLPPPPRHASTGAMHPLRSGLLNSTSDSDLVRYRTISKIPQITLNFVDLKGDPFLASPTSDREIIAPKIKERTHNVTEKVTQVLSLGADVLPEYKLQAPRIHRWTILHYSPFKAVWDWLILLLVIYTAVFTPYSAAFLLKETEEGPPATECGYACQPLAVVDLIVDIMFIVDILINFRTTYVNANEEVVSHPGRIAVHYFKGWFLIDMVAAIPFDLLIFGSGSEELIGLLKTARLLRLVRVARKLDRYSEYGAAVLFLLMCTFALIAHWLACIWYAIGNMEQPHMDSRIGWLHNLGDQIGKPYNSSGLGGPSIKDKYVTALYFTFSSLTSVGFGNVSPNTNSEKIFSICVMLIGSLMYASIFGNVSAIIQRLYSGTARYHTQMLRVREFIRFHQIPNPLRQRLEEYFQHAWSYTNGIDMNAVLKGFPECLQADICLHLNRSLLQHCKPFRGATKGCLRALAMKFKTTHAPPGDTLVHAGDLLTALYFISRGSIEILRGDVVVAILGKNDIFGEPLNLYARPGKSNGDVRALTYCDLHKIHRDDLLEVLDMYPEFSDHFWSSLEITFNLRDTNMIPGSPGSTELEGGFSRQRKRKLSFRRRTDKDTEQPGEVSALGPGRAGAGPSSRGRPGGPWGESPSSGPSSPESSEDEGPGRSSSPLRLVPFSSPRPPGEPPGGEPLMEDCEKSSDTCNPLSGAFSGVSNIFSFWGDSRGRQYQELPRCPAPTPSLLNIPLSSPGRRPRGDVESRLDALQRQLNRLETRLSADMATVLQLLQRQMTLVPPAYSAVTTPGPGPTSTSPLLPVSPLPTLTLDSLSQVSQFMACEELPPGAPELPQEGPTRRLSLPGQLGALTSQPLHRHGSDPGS
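U2OS cells were transduced with wild-type KCNH2 virus (2.03 x 10^8 / mL) for 4 h at room temperature, then cultured overnight at 37 C. Thallium flux was read with FluxOr dye. Rate constants were normalized to DMSO controls.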
GLP1R cytotox: cytotoxicity in counter-screen for GLP-1R inverse agonists | Potency, µM (highest dose often 38.3 µM), actives largely listed as inhibitors | 410,000 compounds, 0.13% hits | HEK293 cAMP-luciferase reporter cells, luminescence, 24 h | AID 624418;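 also: loss of luciferase light is scored as toxicity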
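Compound-treated cells are incubated 24 hr at 37 deg C under 5% CO2 after a 12 hour attachment period, then luciferase detection reagent is added and luminescence is measured following 12 min at room temperature; lowered signal indicates toxicity.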
GLP-1R agonist: activates the human GLP-1 receptor | P43220 | HEK293 GLP-1R CRE-luciferase, luminescence, 4-6 h; cells express a hypersensitive GLP-1R form | Potency, µM (highest dose often 45.6 µM), most hits filed as activators | 380,000 compounds, 0.007% hits | AID 624172
GLP1R inv ag: inverse agonists of human GLP-1 receptor; Potency, µM (doses to about 38.3 µM), usual class: inhibitors; 410,000 compounds, 1.6% hits; P43220; HEK293 GLP-1R CRE-luciferase, luminescence, 24 h; GLP-1R form is constitutively active; AID 624417; also: nearly all actives have a fitted effect of over 55% in size
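HEK293 cells stably co-expressing constitutively active GLP-1R and a cAMP-responsive luciferase reporter were seeded in DMEM with 10% Nu serum, given compounds after 12 h, and incubated 24 h at 37 deg C. Luminescence was then read.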
Of the large screens only hits and unclear results are named; the others gave an inactive call. Unless noted, calls follow the shape of the dose curve; as a rule, active = well fitted curve in the direction sought with a large enough effect; inconclusive = small, poorly fitted or top-dose-only effect, or another doubt; inactive = no such curve, though single readings can be large; an effect the other way counts as inactive or inconclusive.

Cn1c(=O)c2ccccc2n2c(=S)[nH]nc12	GLS inh 10µM
COc1ccc(OCC(O)CN2CCN(c3ccccc3)CC2)cc1 (centres undefined)	none
COc1ccc(OC2CCN(S(=O)(=O)c3ccc(OC)cc3)CC2)cc1	GLP1R inv ag 10µM
N#CCC(=O)N/N=C/c1cn(Cc2ccc(Cl)c(Cl)c2)c2ccccc12	GLP1R cytotox inconclusive, GLP1R inv ag 1.3µM
COc1cc(CNC(=O)c2cnc(SC)nc2-c2ccccc2)cc(OC)c1OC	none (no result: KCNH2 3.1 block, hERG WT inh, GLP-1R agonist)
Fc1ccc(N2CCN(C3=Nc4cccc5cccc3c45)CC2)cc1	KCNH2 3.1 block -80, hERG WT inh active, GLP1R cytotox inconclusive, GLP1R inv ag inconclusive
COc1ccccc1C(=O)NCC(c1cccs1)N1CCc2ccccc21 (centres undefined)	GLP1R inv ag 10µM
Cc1ccc(C(=O)N2CCc3cc4c(cc3C2C)OCCCO4)cc1 (centres undefined)	GLP1R inv ag 11.2µM
COc1ccc(CC(=O)Nc2ccc3nc(Nc4cccc(Cl)c4)cc(C)c3c2)cc1	GLP1R inv ag 7.94µM (no result: KCNH2 3.1 block, hERG WT inh)
Cc1ccc(NC(=O)CNC(c2ccccc2)c2ccccc2)c(F)c1	GLP1R inv ag 11µM (no result: hERG WT inh)
Cc1ccc(CN2CC(C(=O)N3CCN(S(=O)(=O)c4ccc(C(C)C)cc4)CC3)CC2=O)cc1 (centres undefined)	KCNH2 3.1 block -78.9
O=C(NC1CCCN(Cc2ccc(Cl)cc2)C1)c1ccnc(Cl)c1 (centres undefined)	GLP1R inv ag inconclusive
O=C(CN1CCN(C(=O)c2ccccc2)CC1)Nc1ccc(Cl)cc1F	none
CCN(CC)CCNC(=O)c1ccc(NC(=O)c2cccc(S(=O)(=O)N3CCc4ccccc43)c2)cc1	GLP1R cytotox inconclusive, GLP1R inv ag inconclusive
Cc1occc1C(=O)N1CCN(C(c2ccccc2)c2ccccc2)CC1	GLP1R inv ag inconclusive (no result: GLS inh)
COc1cc(NC2c3ccccc3C(=O)N2Cc2ccccc2Cl)cc(OC)c1 (centres undefined)	GLP1R inv ag 10µM
O=C(NCC(c1ccco1)S(=O)(=O)c1cccs1)c1ccccc1F (centres undefined)	none (no result: KCNH2 3.1 block, hERG WT inh, GLP-1R agonist)
CCCN1CCN(S(=O)(=O)c2ccc3c(c2)NC(=O)C(C)S3)CC1 (centres undefined)	none
Cc1ccccc1C1CC(=O)c2ccccc2C1C (centres undefined)	GLP1R inv ag inconclusive
COc1ccc(C(CNC(=O)c2ccc(S(=O)(=O)N3CCCC3)cc2)N(C)C)cc1OC (centres undefined)	none
O=C(O)C1=C[C@@H](C2CC2)C[C@@H](OCCCCO)O1	none
CC1CCCN(C(=O)COc2ccc(-c3ccccc3)cc2)C1 (centres undefined)	GLP1R inv ag 11.2µM
CCOc1cc(/C=C(\C#N)C(=O)Nc2ccc(C)cc2)ccc1OCc1cc(=O)n2nc(CC)sc2n1	none (no result: KCNH2 3.1 block, hERG WT inh)
Cc1ccc(NC(=O)c2c(C(=O)Nc3ccccc3)sc3nc(C)cc(=O)n23)cc1	KCNH2 3.1 block -103.4
O=C(Nc1ccccc1Cl)c1ccc(Cl)cc1Cl	KCNH2 3.1 block -72
COCCN(CCOC)C(=O)c1cc2sc3ccccc3c2s1	GLP-1R agonist inconclusive
O=C(c1ccc([N+](=O)[O-])cc1)N(Cc1cccs1)C1CCS(=O)(=O)C1 (centres undefined)	KCNH2 3.1 block -101.5
COc1cccc(-c2nc(CN3CCN(C(=O)c4ccco4)CC3)c(C)o2)c1OC	KCNH2 3.1 block -90
N/C(=N\OC(=O)c1ccc([N+](=O)[O-])cc1Cl)c1ccccn1	GLP1R inv ag 1.78µM
C/C(=N\NC(=O)c1ccccc1O)c1c(O)cc(C)oc1=O	none
CC(C)(C)C(=O)N1CCN(C(c2ccccc2)c2ccccc2)CC1	GLP1R inv ag inconclusive
CCOc1ccc(C2C(C(=O)Nc3ccccc3)=C(C)Nc3nc(-c4ccccc4)nn32)cc1OC (centres undefined)	none (no result: KCNH2 3.1 block, hERG WT inh)
COc1ccccc1NC(=O)Nc1ccc(-n2ccc(C(F)(F)F)n2)cc1	KCNH2 3.1 block -201, hERG WT inh -124, GLP1R inv ag 2µM
COC(=O)C1=CN(c2ccc(OC)cc2)C=C(C(=O)OC)C1c1ccc([N+](=O)[O-])cc1	KCNH2 3.1 block -73.0
CCc1ccc(CNC(=O)CN2C(=O)c3cccnc3Oc3ccc(Cl)cc32)cc1	GLP1R inv ag inconclusive (no result: KCNH2 3.1 block, hERG WT inh, GLP-1R agonist)
CCCC1=Nc2cc(C(=O)NCCc3ccccc3)ccc2Sc2ccc(C)cc21	GLP1R cytotox inconclusive, GLP1R inv ag inconclusive (no result: KCNH2 3.1 block, hERG WT inh)
CCOc1ccc(NC(=O)NCCN2CCN(c3cccc(C)c3C)CC2)cc1	KCNH2 3.1 block -89
O=C(c1cc2ccccc2o1)N1CCN(S(=O)(=O)c2ccc(F)c(F)c2F)CC1	none
Cc1ccccc1Cn1c(=O)c2c(nc3n2CCN3Cc2ccco2)n(C)c1=O	GLS inh 7.9µM
O=C(c1cn(-c2ccccc2)nc1-c1ccccc1)N1CCOCC1	none
Cc1ccc(CN(C)C(=O)CN2C(=O)NC(c3ccccc3)(c3ccccc3)C2=O)c(C)c1	GLP1R inv ag 3.5µM
COc1ccccc1N1CCN(C(=O)C2CCN(S(=O)(=O)Cc3ccccc3)CC2)CC1	GLP1R inv ag inconclusive (no result: KCNH2 3.1 block, hERG WT inh, GLP-1R agonist)
CO/N=C(/C(=O)N[C@@H]1C(=O)N2C(C(=O)OC(C)OC(C)=O)=C(COC(N)=O)CS[C@H]12)c1ccco1 (some centres undefined)	none (no result: KCNH2 3.1 block, hERG WT inh, GLP1R cytotox, GLP1R inv ag)
COc1ccc(OC2CCN(S(=O)(=O)c3cccc(F)c3)CC2)cc1	GLP1R inv ag inconclusive (no result: hERG WT inh)
CC(C1CC2CCC1C2)n1c(-c2cccs2)n[nH]c1=S (centres undefined)	GLP1R inv ag 5.01µM
CN1CCN(c2ccc(NC(=O)c3ccc4ccccc4c3)cc2)CC1	KCNH2 3.1 block inconclusive, GLP1R inv ag 2µM
O=C(Cc1ccc(Br)cc1)Nc1ccccc1Sc1ccccc1	GLP1R inv ag 10µM
Cc1cc(C(=O)NNS(=O)(=O)c2cc(C(=O)O)ccc2Cl)c(C)n1-c1ccccc1	GLS inh 20µM
Cc1ccc(S(=O)(=O)N/N=C/c2ccc(OCC(=O)N3CCOCC3)cc2)cc1	KCNH2 3.1 block -72.4, GLP1R inv ag inconclusive
CC1(C)Cc2c(c(N3CCOCC3)nc3snc(N)c23)CO1	GLP1R inv ag 3.98µM
CCOc1cc(C(=S)N2CCCCC2)ccc1OS(=O)(=O)c1ccc(Cl)cc1	KCNH2 3.1 block -114
Oc1ccc(/C=N/Nc2ccnc3cc(Cl)ccc23)c(O)c1O	GLS inh 13µM
CCOc1ccc(C(C(=O)NC2CCCC2)N(Cc2ccccc2)C(=O)c2nsc(Cl)c2Cl)cc1 (centres undefined)	GLP1R inv ag 10µM
CCCN(CCC)CCCNC(=O)c1cc2c(=O)[nH]c3ccccc3c2s1	none
